Screens (PubChem)
Mac1 fbg inh – inhibitors of CD11b/CD18 adhesion to fibrinogen, primary screen, K562 cells, luminescence. Integrin beta-2 (Homo sapiens) + Integrin alpha-M (Homo sapiens), P05107+P11215. ATPlite luminescence; Mn2+ added to activate the integrin. actives 0.54% (n = 93,000). inhibition, % at 10 µM;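 active = primary inhibition of 50% or more at 10 µM, then 40% or more on retest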
PLAP act – PLAP enzyme activators, biochemical, luminescence, HTS; activation fold at 20 µM; purified PLAP enzyme, luminescent substrate read-out; active compounds read high; AID 696, 2007; actives 1.2% (n = 96,000); in the data active = activation fold above about 2
Target sequence (P05187 whole entry, looked up): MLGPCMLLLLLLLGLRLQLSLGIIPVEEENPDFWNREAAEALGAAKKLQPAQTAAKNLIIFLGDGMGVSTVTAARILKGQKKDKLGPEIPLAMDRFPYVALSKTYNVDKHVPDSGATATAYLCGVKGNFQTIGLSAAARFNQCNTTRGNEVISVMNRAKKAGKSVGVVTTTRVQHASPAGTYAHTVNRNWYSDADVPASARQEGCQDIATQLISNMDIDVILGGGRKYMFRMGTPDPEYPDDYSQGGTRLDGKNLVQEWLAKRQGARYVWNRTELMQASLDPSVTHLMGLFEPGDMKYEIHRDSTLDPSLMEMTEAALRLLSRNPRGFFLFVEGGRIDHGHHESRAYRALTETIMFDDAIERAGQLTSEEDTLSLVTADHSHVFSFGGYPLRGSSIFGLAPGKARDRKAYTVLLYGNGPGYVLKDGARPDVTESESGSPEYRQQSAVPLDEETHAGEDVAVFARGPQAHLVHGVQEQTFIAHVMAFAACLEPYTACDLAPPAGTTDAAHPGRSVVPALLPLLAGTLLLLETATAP
HePTP inh – inhibitors of human HePTP phosphatase, primary screen, biochemical, absorbance, leukemia target. recombinant HePTP phosphatase activity, OD absorbance. inhibition, % at 20 µM. actives 0.64% (n = 110,000). AID 521, 2006. Tyrosine-protein phosphatase non-receptor type 7 (Homo sapiens), P35236; in the data active = inhibition above about 50%;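 also: plate controls were vehicle for no effect and reference inhibitor for full effect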
CD11b adhes enh – enhancers of CD11b/CD18 adhesion to fibrinogen, primary screen, K562 cells, luminescence; Integrin beta-2 (Homo sapiens) + Integrin alpha-M (Homo sapiens), P05107+P11215; ATPlite luminescence; activation, % at 10 µM; actives 0.07% (n = 93,000);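 active = 10 µM primary screen giving 50% or more activity, confirmed by 40% or more on retest at that dose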
The depositor's hits bear a star; . = not tested or not shown; ! = a repeat was not active. Most compounds without a hit are left out; they make up all but 1.5% or so of the library.

SMILES	Mac1 fbg inh	PLAP act	HePTP inh	CD11b adhes enh
COc1ccc(/C=N/S(=O)(=O)c2ccc(C)cc2)c(OC)c1	.	.	-13	.
O=C1NC(=Nc2cccc(Cl)c2Cl)S/C1=C\c1ccco1	.	.	6	.
O=C(c1ccccc1)c1nc[nH]c1C(=O)Nc1ccccn1	-20	2.2*	-6	-4
COc1cccc(Oc2cn[nH]c2-c2ccc(O)cc2O)c1	.	2*	-7	.
CCOc1ccc(-c2[nH]ncc2Oc2cccc(OC)c2)c(O)c1	12	2.6*	-12	2
COc1ccc(C(=O)NNC(=O)CSc2nnc(COc3ccccc3)n2C)cc1	-11	2*	.	-2
O=C(Nc1ccccc1N1CCOCC1)c1ccccc1NS(=O)(=O)c1ccc(F)cc1	3	1.2	.	-1
CCN(CC(=O)NCCc1ccc(S(N)(=O)=O)cc1)Cc1nc2cc(OC)c(OC)cc2c(=O)[nH]1	16	2.9*	.	-8
O=C(O)CCN1C(=O)/C(=C/c2ccc(-c3ccc(Cl)cc3)o2)SC1=S	.	.	102*	.
Cc1cccnc1NCc1ccc(O)c2ncccc12	-6	2.6*	2	-2
CCOC(=O)c1c(NC(=S)Nc2ccccc2)sc2c1CCN(Cc1ccccc1)C2	.	.	-14	.
O=S(=O)(c1ccc2nc(Cc3ccccc3)[nH]c2c1)N1CCOCC1	-2	2.2*	-6	-1
COc1cc(NC(C)=O)c(OC)cc1N=NC1=C(O)CC(C)(C)CC1=O	.	.	10	.
O=C(Nc1ccc2c(c1)oc1ccccc12)c1ccc(Cl)cc1Cl	.	.	7	.
COc1ccc(N2C(=O)c3ccc(C(=O)Nc4cc(Cl)ccc4C(=O)O)cc3C2=O)cc1	.	.	102*	.
CC(C)(C)NC(=O)C1CN(S(=O)(=O)c2ccccc2)CCN1S(=O)(=O)c1ccccc1 (centres undefined)	-2	1.1	-2	-1
Cc1cc(Nc2cccc(O)c2)n2ncnc2n1	.	.	-2	.
CCOC(=O)C1=NNC(C(=O)c2ccc(OC)cc2)C1c1ccccc1Cl (centres undefined)	.	.	0	.
CCCCCCCn1ccc(=N)cc1	83*	0.7	.	-6
CCCCCCC1CCC(C(=O)NC(CCSC)C(=O)NC(C(=O)OC)C(C)C)CC1 (centres undefined)	-2	2.2*	.	5
O=C(O)CC(NC(=O)c1ccc(Cl)cc1)c1ccccc1 (centres undefined)	.	.	2	.
COc1ccc(Nc2ncnc3nc[nH]c23)cc1OC	-10	2*	4	-1
Cc1cc(OCC(=O)NCc2ccccn2)ccc1Br	.	.	-2	.
CCCCOc1ccc(/C=C2/C(=O)NN(c3ccc(C(=O)OCC)cc3)C2=O)cc1OC	.	.	-8	.
COc1ccc(OC)c(NC(=O)CN(CCc2ccccc2)S(=O)(=O)c2ccc(Cl)cc2)c1	.	.	12	.
SMILES	Mac1 fbg inh	PLAP act	HePTP inh	CD11b adhes enh
Cc1nc(SCC(=O)c2ccc(F)cc2)n[nH]1	-8	2.3*	1	0
COc1ccc(Cl)cc1N(CC(=O)N1CCOCC1)S(=O)(=O)c1ccc(C)c([N+](=O)[O-])c1	.	.	4	.
O=C1CS/C(=N\N=C\c2cn(Cc3ccc(Cl)cc3Cl)c3ccccc23)N1	.	.	66*	.
Cc1ccc(NC(=O)CN(C)Cc2nc3ccccc3c(=O)[nH]2)c(Br)c1	3	2.2*	.	-1
COc1cc(/C=C2/C(=O)NN(c3ccc(Cl)cc3)C2=O)cc(Br)c1O	.	.	92*	.
CCCC(=O)Nc1ccc2c(c1)nc(CN1CCCC1)n2C	8	0.8	.	0
CCOc1ccc2nc(SC/C=C/c3ccccc3)sc2c1	.	.	8	.
COc1cc(Br)cc(/C=N/NC(=O)COc2cccc(Cl)c2)c1O	.	.	99*	.
Cc1cccc(N2C(=O)NC(=O)/C(=C/c3ccc(-c4ccccc4[N+](=O)[O-])o3)C2=O)c1	.	.	0	.
O=C(Nc1ccc(Cl)cc1)NC1(C(=O)NCCCN2CCOCC2)CCCCC1	-23	2.7*	-7	1
CC(=O)c1c(C)[nH]c(C(=O)OCC(=O)N2CCN(S(=O)(=O)c3ccc(C)cc3C)CC2)c1C	10	2*	.	-2
C=CCN1C(=O)/C(=C\c2cc(Br)cc(Cl)c2O)C(=O)NC1=S	.	.	-3	.
O=C(COc1ccc(Cl)cc1)Nc1ccc2oc(-c3ccccc3F)nc2c1	.	.	57*	.
Cc1cc(C)nc(SCC(=O)N(c2ccccc2)c2ccccc2)n1	.	.	5	.
O=C1C(Cl)=C(Nc2ccc(O)cc2)c2c(Cl)c(Cl)c(Cl)c(Cl)c21	.	.	-3	.
